Assay results from PubChem BioAssay AID1159580 (chemical genetic matrix, 2015).
Out of some 5,500 compounds screened, about 2,000 (36%) were called active. Inconclusive results (about 18%) are left out. Rule as the data show it: active = normalized growth mostly below about 0.91 (no sharp cut-off); inconclusive = no clear call, values can overlap the other calls; inactive = mostly above about 0.92. Some of the results follow.

Assay: chemical genetic growth profiling, strain panel (AID 1159580);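 also: tested at 20 µM; growth read once vehicle control cultures reached saturation at 30 °C; 1 = growth at the plate median or of vehicle wells; lower values mean less growth of the strain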
Details: S. cerevisiae deletion strains, growth OD
[1] = locus YAL013W, strain DEP1, active compounds read low
[2] = locus YAL040C, strain CLN3, active compounds read low
[3] = locus YCL061C, strain MRC1 (second series), active compounds read low
[4] = locus YDR363W, strain ESC2, active compounds read low
[5] = locus YER002W, strain NOP16, active compounds read low
[6] = locus YGR078C, strain PAC10, active compounds read low
[7] = locus YMR307W, strain GAS1, active compounds read low
[8] = locus YNL153C, strain GIM3, active compounds read low
[9] = locus YNL197C, strain WHI3, active compounds read low
[10] = locus YNL224C, strain SQS1, active compounds read low
[11] = locus YOR083W, strain WHI5 (second series), active compounds read low

Measured: normalized growth

O=C(CCCN1CCN(c2ccccn2)CC1)c1ccc(F)cc1
inactive: locus YAL030W, strain snc1, active compounds read low 0.989 | locus YBL061C, strain skt5, active compounds read low 0.968 | locus YBR009C, strain hhf1, active compounds read low 0.964 | locus YBR023C, strain chs3, active compounds read low 0.969 | locus YBR171W, strain sec66, active compounds read low 0.954 | locus YCL011C, strain gbp2, active compounds read low 0.971 | locus YCL016C, strain dcc1, active compounds read low 0.95 | locus YCL061C, strain MRC1, active compounds read low 0.993 | locus YCL069W, strain vba3, active compounds read low 0.977 | locus YCR088W, strain abp1, active compounds read low 0.992 | locus YDL005C, strain med2, active compounds read low 0.984 | locus YDL040C, strain nat1, active compounds read low 0.984 | locus YDR001C, strain nth1, active compounds read low 0.983 | locus YDR137W, strain rgp1, active compounds read low 1 | locus YDR159W, strain sac3, active compounds read low 0.996 | locus YDR297W, strain sur2, active compounds read low 0.972 | locus YDR334W, strain swr1, active compounds read low 0.968 | locus YDR335W, strain msn5, active compounds read low 0.948 | locus YEL003W, strain gim4, active compounds read low 0.933 | locus YEL037C, strain rad23, active compounds read low 0.971 | locus YEL061C, strain CIN8 (second series), active compounds read low 0.976 | locus YER015W, strain faa2, active compounds read low 0.977 | locus YER016W, strain bim1, active compounds read low 0.981 | locus YER111C, strain swi4, active compounds read low 0.947 | locus YGL167C, strain pmr1, active compounds read low 0.94 | locus YGL173C, strain kem1, active compounds read low 0.927 | locus YGL227W, strain vid30, active compounds read low 0.999 | locus YGL240W, strain doc1, active compounds read low 0.966 | locus YGL253W, strain hxk2, active compounds read low 0.946 | locus YHR027C, strain rpn1, active compounds read low 0.974 | locus YHR030C, strain SLT2, active compounds read low 1.04 | locus YHR079C, strain IRE1, active compounds read low 1.04 | locus YJL092W, strain hpr5, active compounds read low 0.984 | locus YJL095W, strain BCK1 (second series), active compounds read low 0.968 | locus YJL095W, strain BCK1, active compounds read low 0.982 | locus YJL115W, strain asf1, active compounds read low 0.973 | locus YJL154C, strain vps35, active compounds read low 0.993 | locus YJL164C, strain tpk1, active compounds read low 0.932 | locus YJL166W, strain qcr8, active compounds read low 0.949 | locus YJL187C, strain SWE1, active compounds read low 0.967 | locus YJR066W, strain TOR1, active compounds read low 0.972 | locus YKR026C, strain gcn3, active compounds read low 0.988 | locus YKR091W, strain srl3, active compounds read low 0.99 | locus YLL001W, strain dnm1, active compounds read low 0.975 | locus YLL026W, active compounds read low 0.987 | locus YLL041C, strain sdh2, active compounds read low 0.984 | locus YLR027C, strain aat2, active compounds read low 0.975 | locus YLR113W, strain HOG1, active compounds read low 1.01 | locus YLR221C, strain rsa3, active compounds read low 0.976 | locus YLR258W, strain gsy2, active compounds read low 0.987 | locus YLR342W, strain FKS1, active compounds read low 0.981 | locus YLR357W, strain rsc2, active compounds read low 1.12 | locus YLR370C, strain arc18, active compounds read low 0.95 | locus YLR384C, strain iki3, active compounds read low 0.943 | locus YML120C, strain ndi1, active compounds read low 0.961 | locus YMR058W, strain fet3, active compounds read low 0.943 | locus YMR125W, strain sto1, active compounds read low 0.981 | locus YMR129W, active compounds read low 0.986 | locus YMR205C, strain PFK2, active compounds read low 0.894 | locus YMR231W, strain pep5, active compounds read low 0.973 | locus YNL183C, strain NPR1, active compounds read low 0.977 | locus YNL209W, strain ssb2, active compounds read low 0.962 | locus YNL322C, strain KRE1 (second series), active compounds read low 1.02 | locus YNR049C, strain mso1, active compounds read low 0.986 | locus YOR080W, strain dia2, active compounds read low 0.998 | locus YOR083W, strain WHI5, active compounds read low 0.948 | locus YOR106W, strain vam3, active compounds read low 0.905 | locus YOR231W, strain MKK1, active compounds read low 1.04 | locus YOR265W, strain rbl2, active compounds read low 0.969 | locus YOR290C, strain snf2, active compounds read low 0.894 | locus YPL078C, strain atp4, active compounds read low 0.915 | locus YPL106C, strain sse1, active compounds read low 1.1 | locus YPL240C, strain hsp82, active compounds read low 0.985 | locus YPL256C, strain CLN2, active compounds read low 1.1
active: locus YAL021C, strain ccr4, active compounds read low 0.848 | locus YAL026C, strain drs2, active compounds read low 0.0899 | locus YBR231C, strain swc5, active compounds read low 0.855 | locus YBR279W, strain paf1, active compounds read low 0.93 | locus YDR069C, strain doa4, active compounds read low 0.858 | locus YDR195W, strain ref2 1.23 [resistant] | locus YDR392W, strain spt3, active compounds read low 0.606 | locus YER155C, strain BEM2 (second series), active compounds read low 0.436 | locus YFR010W, strain ubp6, active compounds read low 0.868 | locus YHR013C, strain ard1, active compounds read low 0.746 | locus YHR142W, strain chs7, active compounds read low 0.87 | locus YJL129C, strain trk1, active compounds read low 0.811 | locus YKL160W, strain elf1, active compounds read low 0.9 | locus YLR262C, strain YPT6 (second series), active compounds read low 0.821 | locus YLR320W, strain mms22, active compounds read low 0.57 | locus YNL071W, strain lat1, active compounds read low 0.781 | locus YNL248C, strain rpa49, active compounds read low 0.876 | locus YOR001W, strain rrp6, active compounds read low 0.789 | locus YOR070C, strain gyp1, active compounds read low 0.392 | locus YOR270C, strain vph1, active compounds read low 0.541 | locus YPL051W, strain arl3, active compounds read low 0.905

O=C(CCCN1CCC(O)(c2cccc(C(F)(F)F)c2)CC1)c1ccc(F)cc1
inactive: [2] 1.01 | [3] 0.974 | [5] 1.03 | [6] 0.985 | [8] 0.961 | [9] 1.05 | [11] 1.04
active: [1] 0.832 | [4] 0.851 | [7] 0.818 | [10] 1.13 [resistant] | locus YNL322C, strain KRE1, active compounds read low 0.882

COc1ccccc1N1CCN(CCN(C(=O)c2ccc(F)cc2)c2ccccn2)CC1
inactive: [1] 0.995 | [2] 1.01 | [3] 1 | locus YDR150W, strain NUM1, active compounds read low 0.999 | [4] 1.02 | [5] 1.01 | [6] 1.01 | locus YJR075W, strain HOC1, active compounds read low 1.01 | [7] 0.993 | locus YNL128W, strain TEP1, active compounds read low 1 | [8] 1.01 | locus YNL175C, strain NOP13, active compounds read low 1.01 | [9] 0.998 | [10] 1 | [11] 1.01 | locus YPL055C, strain LGE1, active compounds read low 1.01 | locus YPL241C, strain CIN2, active compounds read low 1
